Screening results from PubChem BioAssay.
Lassa entry inh – qHTS for Inhibitors of binding or entry into cells for Lassa Virus; 300,000 tested, 1.2% active; Lassa virus pseudotype entry inhibition, cell reporter; Potency, µM (top dose mostly 37.9 µM), for the others: top-dose activity change, negative = inhibition, usual class: inhibitors; AID 540256, 2011; calls by dose curve; tested in HEK293 cells; note: potency is the fitted concentration of half-maximal effect; % is set by controls: 0 for no effect and ±100 for the full control effect; nearly all actives have a fitted effect of over 50% in size
Pf growth 48h – Primary qHTS for delayed death inhibitors of the malarial parasite plastid, 48 hour incubation; P. falciparum luciferase growth in erythrocytes, 48 h; Potency, µM (top dose mostly 28.7 µM), inactives show top-dose activity change, negative = inhibition, hits mostly inhibitors; 310,000 tested, 5.9% active; AID 504832, 2011; note: potency is the fitted concentration of half-maximal effect; % is set by controls: 0 for no effect and ±100 for the full control effect
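A one-generation exposure of luciferase-tagged malaria parasites in RPMI 1640/Albumax erythrocyte culture, 37 C and 5% CO2. Inhibition is inferred from decreased luminescence after adding detection reagent.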
Marburg entry inh – qHTS for inhibitors of binding or entry into cells for Marburg Virus; 300,000 tested, 1.8% active; Marburg virus pseudotyped entry inhibition, cell reporter; Potency, µM (highest dose often 37.8 µM), inactives show at the top dose activity change, negative = inhibition, actives largely listed as inhibitors; AID 540276, 2011; calls by dose curve; tested in HEK293 cells; note: potency is the fitted concentration of half-maximal effect; % is set by controls: 0 for no effect and ±100 for the full control effect
Pf growth 96h – Primary qHTS for delayed death inhibitors of the malarial parasite plastid, 96 hour incubation; Potency, µM (top dose mostly 28.7 µM), inactives show at the top dose activity change, negative = inhibition, hits mostly inhibitors; P. falciparum luciferase reporter growth, 96 h; 320,000 tested, 6.9% active; note: potency is the fitted concentration of half-maximal effect; % is set by controls: 0 for no effect and ±100 for the full control effect
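Erythrocytes infected with luciferase-expressing P. falciparum were dispensed at 2% hematocrit and 0.05% parasitemia (final), then incubated with compounds 96 hours at 37 C in 5% CO2. Luminescence after detection reagent addition reported growth.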
CHX counter – Cycloheximide Counterscreen for Small Molecule Inhibitors of Shiga Toxin. cell reporter, cycloheximide protein synthesis inhibition counterscreen. max response, %. 300,000 tested, 12% active. AID 2314, 2010; in the data active = max response mostly above about 13%, no sharp cut-off; inactive = mostly below about 14%; note: read at 38.3 µM for the half of the compounds with a filed dose; 0% is about no effect
Shiga inhibitor – A qHTS for Small Molecule Inhibitors of Shiga Toxin. inhibition, % at 38.7 µM. Vero cells, Shiga toxin protein synthesis inhibition reporter. 290,000 tested, 9.2% active; in the data active = inhibition mostly above about 28%, no sharp cut-off; inactive = mostly below about 43%; note: 0% is about no effect
An asterisk follows results filed as active; i = inactive; ? = inconclusive; nt = no result given; [ ] = another dose, or the depositor's remark. Compounds with a hit are over-represented: about 19% of the library has one in this group of screens. Unless noted, calls come from the whole dose curve; as a rule, active = well fitted inhibition curve with a large enough effect; inconclusive = small, poorly fitted or top-dose-only effect, or another doubt; inactive = no such curve, though single readings can be large or run the other way.

SMILES	Lassa entry inh	Pf growth 48h	Marburg entry inh	Pf growth 96h	CHX counter	Shiga inhibitor
O=C(NC(=S)N1CCN(c2ccccn2)CC1)c1ccccc1	1%	13%	0%	2%	-2	8
Cc1cc2ccccc2c(=O)n1CC(=O)Nc1ccc2c(c1)OCCO2	nt	57%	nt	nt	-2	-9
COc1cccc(/C=N/Nc2nc3ccccc3[nH]2)c1OC	?	?	?	10µM*	52*	114*
O=C(NC1CCCCC1)C(c1cc2c(cc1[N+](=O)[O-])OCO2)N1CCCCC1 (configuration not stated)	14%	?	-21%	13µM*	16	54*
CCN1CCc2c(sc(NC(=O)c3ccc(S(=O)(=O)N4CCCC4)cc3)c2C(=O)NC)C1	nt	10µM*	nt	15µM*	-2	-14
COc1ccc(NC(=S)Nc2ccc(C)c(Cl)c2)cc1OC	nt	2%	nt	-8%	3	25
CCCSc1ncnc2c1oc1ccccc12	?	21%	?	?	25*	27
O=c1c2sccc2nc(SCc2ccc([N+](=O)[O-])cc2)n1Cc1ccccn1	?	5%	?	-16%	26*	62*
O=C1NC(=Nc2ccccc2)S/C1=C\c1ccccc1	nt	-21%	nt	0%	19*	nt
COc1ccccc1/C=N/NC(=O)C(=O)Nc1ccccc1OC(F)(F)C(F)F	-5%	-9%	?	-2%	-4	-20
COc1cc(/C=C2/C(=N)N3N=C(CC(=O)N4CCOCC4)SC3=NC2=O)ccc1OCc1ccc(F)cc1	nt	3%	nt	?	40*	106*
COc1cc(NC(=O)CSc2ncnc3c2cnn3Cc2ccccc2)cc(OC)c1	-1%	12µM*	?	nt	16	-9
COC(=O)c1cn(CC(=O)NCc2ccco2)c2ccccc12	18%	41%	26%	nt	15*	50*
CCOC(=O)c1sc(N(Cc2ccccc2)C(=O)CSc2ncn[nH]2)nc1C	?	-17%	-7%	nt	28	64
CN1CCc2cc3c(c4c2C1CC41CCC(=NO)CC1)OCO3 (configuration not stated)	-2%	-18%	-17%	0%	3	-26
O=C(Nc1ccccc1F)c1cnccn1	1%	43%	2%[46.1 µM]	?	18*	53*
CN(C)CC1CCC/C(=C\c2ccc(OC(=O)/C=C/c3ccccc3)cc2)C1=O (configuration not stated)	17%	nt	-2%	nt	nt	nt
Cc1c(/C(O)=C2\C(=O)C(=O)N(CCN(C)C)C2c2cccs2)cnn1-c1ccccc1 (configuration not stated)	-13%	8%	?	13µM*	19*	16
O=C(/C=C/c1cn(CC(O)CN2CCCCCC2)c2ccccc12)c1ccccc1 (configuration not stated)	-26%[46.1 µM]	nt	?	nt	nt	nt
O=C(CSc1ccc2nnc(-c3ccccn3)n2n1)Nc1ccc2c(c1)OCCO2	nt	nt	nt	?	-5	-13
Cc1csc(NC(=O)CCCc2cccs2)n1	11%	80%	27%[46.1 µM]	29%	46*	48*
O=C(CSc1nc2ccccc2s1)NNC(=O)Nc1ccc(Cl)c(Cl)c1	-15%	10%	2%[46.1 µM]	18%	3	-2
O=C1c2ccccc2C(Nc2ccc(-c3nc4ccccc4[nH]3)cc2)N1Cc1ccco1 (configuration not stated)	nt	?	0%	19%	17*	89*
CN(C)S(=O)(=O)c1ccc(C(=O)NCc2ccccc2)cc1	-1%	36%	0%	10%	-4	-1
COc1ccc(Cc2nc3ccc(C(=O)N(C)CCn4ccnc4)cc3o2)cc1OC	nt	-11%	nt	?	77*	63*
SMILES	Lassa entry inh	Pf growth 48h	Marburg entry inh	Pf growth 96h	CHX counter	Shiga inhibitor
O=C(Nc1cccc(Cl)c1)Nc1ccc(Br)cc1F	?	?	?	?	19*	67*
CCCNC(=O)C1CCN(S(=O)(=O)c2ccc3[nH]c(=O)ccc3c2)CC1	nt	8%	nt	-10%	-2	-5
O=C(NCc1ccncc1)C1=NN(c2ccccc2)C(=O)CC1	15%	-3%	-2%[46.1 µM]	-2%	-2	-7
COc1cccc(C(=O)N2CCN(c3ccccn3)CC2)c1	-5%	-5%	2%	0%	-2	nt
CNC(=O)CSc1nc2ccccc2c(=O)n1C1CCCCC1	nt	-24%	nt	?	-2	-4
Cc1nc(N2CCC(C)CC2)c2c(C)c(C(=O)Nc3ccc4c(c3)OCCO4)sc2n1	nt	?	nt	?	-3	-8
COc1ccc(N2C(=O)N3[C@H](c4ccc(Br)cc4)[C@@H]4C(=O)N(C(C)(C)C)C(=O)[C@@H]4[C@]3(Cc3ccccc3)C2=O)cc1	nt	-82%	nt	?	-1	4
Cc1nnc(SCCC(=O)Nc2nc(-c3ccccc3)ns2)s1	-3%	8%	-19%	?	11	22
O=C(Cc1ccc(Br)cc1)NCCc1ccc(F)cc1	?	7%	1%	181%	1	12
CCN(CC(=O)NC(C)(C)C)C(=O)CCl	-11%	12µM*	?	?	-2	-6
Cc1c(C(=O)NCc2cccnc2)oc2ccc(S(=O)(=O)N3CCCCC3)cc12	-5%	5.2µM*	-7%	?	-4	1
CC(C)(C)Nc1c(-c2ccc(O)cc2)nc2ccc(Cl)cn12	-9%[46.1 µM]	10µM*	-4%[46.1 µM]	16%	-9	-22
CCOC(=O)c1c(NC(=O)CCC(=O)O)sc2c1CC(C)(C)OC2	-5%	-11%	-4%[46.1 µM]	6%	-4	4
Cc1ccc(/C=C/C(=O)N2CCN(S(=O)(=O)c3c(C)c(C)cc(C)c3C)CC2)o1	?	7.4µM*	1%	?	-3	-8
COC1OC(CO)C(OC2OC(C(=O)O)C(OC3OC(COS(=O)(=O)O)C(OC4OC(C(=O)O)C(OC5OC(CO)C(OC6OC(C(=O)O)C(OC7OC(COS(=O)(=O)O)C(OC8OC(C(=O)O)=C[C@H](O)C8OS(=O)(=O)O)C(O)C7NC(C)=O)[C@@H](O)C6O)C(O)C5NC(C)=O)[C@@H](O)C4O)C(O)C3NC(C)=O)[C@@H](O)C2O)C(O)C1NC(C)=O (some centres not stated)	nt	12µM*	nt	7.6µM*	nt	nt
Cc1cccc(C)c1NC(=S)N1CCCN(C)CC1	11%	11%	6%[46.1 µM]	19%	2	-6
Cc1cccc(C)c1Nc1nnc(SCC(=O)Nc2cc(S(=O)(=O)N3CCCCC3)ccc2Cl)s1	-8%	13µM*	?	?	-2	-2
COc1ccc(C(=O)CCC(=O)Nc2cccnc2)cc1OC	-4%	6%	-11%[46.1 µM]	4%	-2	11
O=C(c1ccc(Cl)cc1)N1CCN(c2ncccn2)CC1	-3%	nt	-11%	12%	-2	-4
COc1ccccc1NC(=O)CSc1c2c(nc3ccccc13)CCC2	-2%	-10%	-23%	i	-1	-7
CC(Cn1cncn1)NC(=O)c1cc(COc2cccc(C(F)(F)F)c2)on1 (configuration not stated)	-1%	-13%	?	15%	18	23
COC1CCCN(C(=O)c2ccc3oc(Cc4ccc(Cl)cc4)nc3c2)C1 (configuration not stated)	18%[46.1 µM]	8%	-4%[46.1 µM]	?	0	25
CC(C)(C)n1nnnc1C(c1ccccc1F)N1CCN(C2CCCC2)CC1 (configuration not stated)	-14%	5%	?	nt	-4	-20
